This note sets out measurements from ChEMBL document CHEMBL2218924, “A broad activity screen in support of a chemogenomic map for kinase signalling research and drug discovery” (Biochem J, 2013).

In test [1] the target is T1, Serine/threonine-protein kinase TBK1 (Homo sapiens) (UniProt Q9UHD2).
T1 sequence (whole entry): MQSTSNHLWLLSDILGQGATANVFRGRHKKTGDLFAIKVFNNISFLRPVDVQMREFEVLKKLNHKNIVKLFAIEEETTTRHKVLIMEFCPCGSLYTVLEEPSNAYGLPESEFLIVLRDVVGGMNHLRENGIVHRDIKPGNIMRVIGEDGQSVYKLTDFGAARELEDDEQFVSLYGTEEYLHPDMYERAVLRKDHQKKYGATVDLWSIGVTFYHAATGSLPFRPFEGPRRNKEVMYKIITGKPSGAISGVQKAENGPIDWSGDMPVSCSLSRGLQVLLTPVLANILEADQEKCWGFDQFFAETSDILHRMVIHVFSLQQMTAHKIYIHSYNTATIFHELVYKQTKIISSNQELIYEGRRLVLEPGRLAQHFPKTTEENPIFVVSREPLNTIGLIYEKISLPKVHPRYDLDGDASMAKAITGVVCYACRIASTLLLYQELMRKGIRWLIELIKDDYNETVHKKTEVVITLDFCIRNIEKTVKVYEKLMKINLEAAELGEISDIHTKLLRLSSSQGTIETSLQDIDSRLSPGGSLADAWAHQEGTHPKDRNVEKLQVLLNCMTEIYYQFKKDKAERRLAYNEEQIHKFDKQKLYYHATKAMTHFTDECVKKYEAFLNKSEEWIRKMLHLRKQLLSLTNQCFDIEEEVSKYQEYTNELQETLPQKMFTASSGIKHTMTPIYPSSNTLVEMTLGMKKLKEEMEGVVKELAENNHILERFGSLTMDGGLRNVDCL
The settings on record: at 1 µM.

In test [2] the target is T1, Serine/threonine-protein kinase TBK1 (Homo sapiens). The note with it: at 10 µM.
The target of test [3] is T2, TGF-beta receptor type-1 (Homo sapiens) (UniProt P36897).
T2 sequence (whole entry): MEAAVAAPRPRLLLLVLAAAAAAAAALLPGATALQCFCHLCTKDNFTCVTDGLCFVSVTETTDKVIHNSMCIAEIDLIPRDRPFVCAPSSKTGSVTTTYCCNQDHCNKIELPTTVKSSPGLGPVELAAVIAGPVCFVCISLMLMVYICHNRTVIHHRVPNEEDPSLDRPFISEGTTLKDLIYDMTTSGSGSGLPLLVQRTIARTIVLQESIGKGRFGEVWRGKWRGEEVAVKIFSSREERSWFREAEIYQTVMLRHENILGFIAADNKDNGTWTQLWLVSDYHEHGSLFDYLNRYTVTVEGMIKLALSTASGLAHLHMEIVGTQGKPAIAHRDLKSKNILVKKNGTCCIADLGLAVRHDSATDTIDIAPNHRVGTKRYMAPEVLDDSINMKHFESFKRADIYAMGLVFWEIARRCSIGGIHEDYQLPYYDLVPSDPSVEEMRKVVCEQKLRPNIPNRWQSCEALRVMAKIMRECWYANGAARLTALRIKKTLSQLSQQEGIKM
The note with it: at 1 µM.

Test [4] deals with T2, TGF-beta receptor type-1 (Homo sapiens). The note with it: at 10 µM.
Test [5] deals with Insulin-like growth factor 1 receptor (Homo sapiens) (UniProt P08069). The settings on record: at 1 µM.
Sequence of Insulin-like growth factor 1 receptor (Homo sapiens) (P08069 31-736 limits assumed): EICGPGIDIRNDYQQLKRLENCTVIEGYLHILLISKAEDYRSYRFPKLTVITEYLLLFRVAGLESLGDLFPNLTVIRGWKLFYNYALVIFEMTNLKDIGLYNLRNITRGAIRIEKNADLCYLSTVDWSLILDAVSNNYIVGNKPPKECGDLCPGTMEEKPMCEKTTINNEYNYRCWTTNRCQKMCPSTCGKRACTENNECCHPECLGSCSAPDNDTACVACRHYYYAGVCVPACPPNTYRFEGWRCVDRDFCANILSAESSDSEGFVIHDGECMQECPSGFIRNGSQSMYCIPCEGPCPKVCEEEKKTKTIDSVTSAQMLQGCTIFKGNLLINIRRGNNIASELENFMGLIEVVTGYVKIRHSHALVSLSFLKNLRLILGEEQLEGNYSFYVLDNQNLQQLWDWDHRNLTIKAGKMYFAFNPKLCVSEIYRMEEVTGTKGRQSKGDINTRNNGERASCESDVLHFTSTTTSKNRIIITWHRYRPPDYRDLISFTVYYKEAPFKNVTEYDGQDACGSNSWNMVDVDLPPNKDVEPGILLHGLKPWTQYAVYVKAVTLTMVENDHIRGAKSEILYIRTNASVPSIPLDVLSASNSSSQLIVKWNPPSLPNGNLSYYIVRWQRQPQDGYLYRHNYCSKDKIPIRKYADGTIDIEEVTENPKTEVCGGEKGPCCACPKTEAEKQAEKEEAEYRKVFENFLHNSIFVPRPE
Sequence of Insulin-like growth factor 1 receptor (Homo sapiens) (P08069 741-1367 limits assumed): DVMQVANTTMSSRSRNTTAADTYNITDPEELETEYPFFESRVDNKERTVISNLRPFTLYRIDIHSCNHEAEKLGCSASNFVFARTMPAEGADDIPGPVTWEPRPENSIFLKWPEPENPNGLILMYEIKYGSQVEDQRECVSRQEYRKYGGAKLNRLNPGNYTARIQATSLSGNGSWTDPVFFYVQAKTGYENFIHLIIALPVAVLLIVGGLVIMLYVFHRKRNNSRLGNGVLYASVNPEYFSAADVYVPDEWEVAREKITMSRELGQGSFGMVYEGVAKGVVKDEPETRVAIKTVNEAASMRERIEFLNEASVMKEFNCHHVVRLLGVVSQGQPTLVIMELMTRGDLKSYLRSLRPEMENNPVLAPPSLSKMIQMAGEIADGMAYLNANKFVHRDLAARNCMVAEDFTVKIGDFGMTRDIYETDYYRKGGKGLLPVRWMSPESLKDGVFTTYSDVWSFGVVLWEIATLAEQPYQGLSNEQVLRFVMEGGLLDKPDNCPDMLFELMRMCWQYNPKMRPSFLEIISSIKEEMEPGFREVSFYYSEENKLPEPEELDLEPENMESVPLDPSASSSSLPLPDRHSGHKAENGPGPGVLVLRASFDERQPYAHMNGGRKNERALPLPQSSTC
Test [6] concerns the target T3, Inhibitor of nuclear factor kappa-B kinase subunit alpha (Homo sapiens) (UniProt O15111).
T3 sequence (whole entry): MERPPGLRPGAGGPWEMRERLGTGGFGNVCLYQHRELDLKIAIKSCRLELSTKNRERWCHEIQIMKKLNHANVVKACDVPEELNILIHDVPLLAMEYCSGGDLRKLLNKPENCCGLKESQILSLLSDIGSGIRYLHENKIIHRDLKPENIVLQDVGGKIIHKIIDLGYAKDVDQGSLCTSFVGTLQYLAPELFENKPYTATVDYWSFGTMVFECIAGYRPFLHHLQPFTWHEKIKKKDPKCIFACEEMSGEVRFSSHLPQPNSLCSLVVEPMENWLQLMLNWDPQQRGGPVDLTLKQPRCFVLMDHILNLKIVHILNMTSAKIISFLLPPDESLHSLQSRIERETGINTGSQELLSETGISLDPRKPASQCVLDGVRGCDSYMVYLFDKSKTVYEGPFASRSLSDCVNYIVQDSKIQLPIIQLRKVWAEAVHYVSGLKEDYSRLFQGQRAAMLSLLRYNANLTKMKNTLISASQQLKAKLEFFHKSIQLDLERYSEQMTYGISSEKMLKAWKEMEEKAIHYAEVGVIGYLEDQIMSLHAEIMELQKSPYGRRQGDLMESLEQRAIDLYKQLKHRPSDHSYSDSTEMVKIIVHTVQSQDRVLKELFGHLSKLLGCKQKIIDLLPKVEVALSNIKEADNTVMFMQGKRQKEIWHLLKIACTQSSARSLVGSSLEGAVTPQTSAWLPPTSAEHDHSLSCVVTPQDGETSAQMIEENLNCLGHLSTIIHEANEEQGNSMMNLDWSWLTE
The settings on record: at 1 µM.

Test [7] addresses T3, Inhibitor of nuclear factor kappa-B kinase subunit alpha (Homo sapiens). The settings on record: at 10 µM.
Test [8] addresses T4, Inhibitor of nuclear factor kappa-B kinase subunit beta (Homo sapiens) (UniProt O14920).
T4 sequence (whole entry): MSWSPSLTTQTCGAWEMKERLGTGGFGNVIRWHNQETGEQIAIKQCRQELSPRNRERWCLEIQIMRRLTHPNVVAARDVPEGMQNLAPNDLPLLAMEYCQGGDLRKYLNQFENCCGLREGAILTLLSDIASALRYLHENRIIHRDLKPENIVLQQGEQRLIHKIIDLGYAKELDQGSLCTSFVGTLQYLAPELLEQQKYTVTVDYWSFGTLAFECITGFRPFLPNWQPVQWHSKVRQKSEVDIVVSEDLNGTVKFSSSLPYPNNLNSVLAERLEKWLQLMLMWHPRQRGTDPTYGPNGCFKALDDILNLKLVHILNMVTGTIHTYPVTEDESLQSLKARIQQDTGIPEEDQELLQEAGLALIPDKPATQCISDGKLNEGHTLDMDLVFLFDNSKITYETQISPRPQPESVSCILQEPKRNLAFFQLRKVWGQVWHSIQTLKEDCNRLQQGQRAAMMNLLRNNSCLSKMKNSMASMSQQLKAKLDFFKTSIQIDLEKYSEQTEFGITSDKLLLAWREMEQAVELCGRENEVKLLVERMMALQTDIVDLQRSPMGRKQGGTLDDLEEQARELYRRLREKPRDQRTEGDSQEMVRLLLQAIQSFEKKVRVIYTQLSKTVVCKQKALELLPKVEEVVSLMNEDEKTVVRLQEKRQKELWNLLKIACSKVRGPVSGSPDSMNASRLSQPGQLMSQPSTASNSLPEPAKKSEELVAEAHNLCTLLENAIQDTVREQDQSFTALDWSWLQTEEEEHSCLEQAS
The note with it: at 1 µM.

Test [9] concerns the target T4, Inhibitor of nuclear factor kappa-B kinase subunit beta (Homo sapiens). The settings on record: at 10 µM.

As for `CN(C)CCCn1cc(C2=C(c3c[nH]c4ccccc34)C(=O)NC2=O)c2ccccc21`, the residual activity (in general, the signal under treatment as a percentage of the control signal) in test [1] amounted to 80%; in test [2], 22%; in test [3], 91%; in test [4], 71%; in test [5], 110%; in [6], 101%. The values for the residual activity in [7], in test [8] and in test [9] were 58%, 104% and 82%, respectively.
